Reference: publication PMC12136788
Positions count from the first letter of the chain named. The full ranking holds about 24,000 sequences; the median of “enrichment r” is about 0.99, and the highest 2% start at about 3.7. The entries come from a sample that favours the highest values as a whole.

T1: UNK ZnF1-3 (human, UniProt Q9C0B0 31-174)
T1 sequence: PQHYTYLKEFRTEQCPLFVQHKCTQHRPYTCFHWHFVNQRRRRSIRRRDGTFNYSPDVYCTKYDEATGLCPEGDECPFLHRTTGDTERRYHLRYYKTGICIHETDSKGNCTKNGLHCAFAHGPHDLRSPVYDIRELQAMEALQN

B1: chr16:45382771:45382772:-_ENSMUSG00000022661_ENSMUST00000163230|mus_mus|mus_mus_mus_hu_True|28_38 (ssRNA)
RNA: GGGAGUUCUACAGUCCGACGAUCCUGGGUCAUGUUAUAAGACAAAUGGACAGGGAGGGCAUGCUUCUCAAAAAAUGUGAGCUAUUGUCUAAGACUAACAAUAUUGCCUAAGUGCUAAAAAUAAGUUAAAUGAAUAAGUUAAGACAACAGAGGAUUGAGCAUCA
B2: chr16:45382771:45382772:-_ENSMUSG00000022661_ENSMUST00000163230|mus_mus|mus_mus_mus_hu_True|28_48 (ssRNA)
RNA: B1 RNA with U87A, G105U, C106A
B3: chr16:8858281:8858282:+_ENSMUSG00000022507_ENSMUST00000023150|mus_mus|motif|central (ssRNA)
RNA: GGGAGUUCUACAGUCCGACGAUCCUCAUGAGGUGAGGAGGUGCUACAUAUUGAAUGCAAUGGAAAAAAGUAACCAGUGCGGAAGUUUUUAAAAAGUUUAAUGGAGCCAAUAAUUCGGCAUAUAAAUUGUGUUCUGGCAGACAUCAACAGAGGAUUGAGCAUCA
B4: chr16:8858281:8858282:+_ENSMUSG00000022507_ENSMUST00000023150|mus_mus|FALSE|FALSE (ssRNA)
RNA: B3 RNA with G80U, G81A
B5: chr16:45382771:45382772:-_ENSMUSG00000022661_ENSMUST00000163230|mus_mus|mus_mus_mus_hu_True|28_108 (ssRNA)
RNA: B1 RNA with G27A, C30G, A31U, G33A, A36G, G105U, C106A
B6: chr5:128440902:128440903:+_ENSG00000066583_ENST00000173527|hu_mus|hu_hu_hu_mus_True|38_48 (ssRNA)
RNA: GGGAGUUCUACAGUCCGACGAUCUUGAACGGUGCUGCCAAGUCCUUUGGGGUAUUGUUCCGUUAUGAUAACUGGAAUCCCUAAGAUCCGGGCCCCUUGCAACAAUCUCUGUCCCACACUAAUGAUGUCCCCAAAGUAUUUGAUCAACAGAGGAUUGAGCAUCA
B7: chr3:133545784:133545785:-_ENSG00000154917_ENST00000285208|hu_mus|motif|central (ssRNA)
RNA: GGGAGUUCUACAGUCCGACGAUCGAGGAUGUGAGUGUGUGUAUGUGUGCGCGCGAAGGGUGUAUACACAAGUCUAUCUCGGUGUAUAAUUAUGUACACACAUAUAAAAACUAAACACGUGACGUUUCGAUUAUGCUCGUACAUCAACAGAGGAUUGAGCAUCA
B8: chr1:39494564:39494565:+_ENSG00000168653_ENST00000372967|hu_hu|motif|central (ssRNA)
RNA: GGGAGUUCUACAGUCCGACGAUCACCUGCACGUCUCAUCGUUUUCUGCCGAAGCAAACACUCUACGAAAUCAUCAUAUUCGGUCUUGCACUCUUUCUCUGCCCGAGUAUAACCGAUUCCAUGUGCACAUUCUAUCCAUUCUUUCAACAGAGGAUUGAGCAUCA
B9: 121693014_121693134_369_3pUTR_ENSMUSG00000060227_ENSMUST00000078752|mouse|control|control (ssRNA)
RNA: GGGAGUUCUACAGUCCGACGAUCUUCUCCAAGCGCCCGCGGGCCACCUCGGUGCGCUGGACCUGGCCCUGCAGCUCGGCCACCUCCUCCUGAAGCAGAACGUGGCGGGAGGAGAUGCUCCAGUAGUUGAAGGCAAGGACGACGCAACAGAGGAUUGAGCAUCA
B10: chr19:47610742:47610743:-_ENSMUSG00000042694_ENSMUST00000049369|mus_hu|FALSE|FALSE (ssRNA)
RNA: GGGAGUUCUACAGUCCGACGAUCUGGCACCUGGCGGGACUCCUUCAUGUCCAGGAUAUCCCUGAUGUAGAGUUUUGCAAAGGCUAGAAACACAGGAUCCAAACCCCACAAGAGGGAAGGGGUCUCCUCUUCACACCGGCUGGACAACAGAGGAUUGAGCAUCA
B11: chr16:94646735:94646736:+_ENSMUSG00000040785_ENSMUST00000117648|mus_mus|motif|central (ssRNA)
RNA: GGGAGUUCUACAGUCCGACGAUCUGUUUUUAACUUUUUCCAGCAGUUCAUAUGAAAUUCUACCUUACAGUAUUGGCAACAGCGGAUUCGUAUAAAACCCUUAAAGUCUGGAUCAGUUAAGUAAAUCUGAAUUUUAGAAUAUCCCAACAGAGGAUUGAGCAUCA
B12: chr6:145182920:145182921:-_ENSMUSG00000030265_ENSMUST00000032399|mus_hu|motif|central (ssRNA)
RNA: GGGAGUUCUACAGUCCGACGAUCCUCCUCUUGACCUGCUGUGUCGAGAAUAUCCAAGAGACAGGUUUCUCCAUCAAUUACGGCUUGCUUCCUGUAGGAAUCCUCUAUUGUUGGAUCAUAUUCGUCCACAAAAUGAUUCUGAAUCAACAGAGGAUUGAGCAUCA
B13: chr7:75932113:75932114:+_ENSG00000106211_ENST00000248553|hu_mus|FALSE|FALSE (ssRNA)
RNA: GGGAGUUCUACAGUCCGACGAUCCUGCGACCACUCAUCGGGCAACCGGGGCACCCCGAAAGCUUGAUCGAAGAGGCGGCUGUGUGCAGGGUACCAGUCCCGGAAUGGUUCCCAGCUCGGGCUCCGCAGCAGCGAGAAGGGCACCAACAGAGGAUUGAGCAUCA
B14: chr16:45382771:45382772:-_ENSMUSG00000022661_ENSMUST00000163230|mus_mus|mus_mus_mus_hu_True|18_28 (ssRNA)
RNA: B1 RNA with G105U, C106A, A117U, U121A, A123U, G124A, U125A, U126G
B15: chr16:45382771:45382772:-_ENSMUSG00000022661_ENSMUST00000163230|mus_mus|mus_mus_mus_hu_True|28_88 (ssRNA)
RNA: B1 RNA with C50U, G105U, C106A
B16: chr16:45382771:45382772:-_ENSMUSG00000022661_ENSMUST00000163230|mus_mus|mus_mus_mus_hu_True|28_78 (ssRNA)
RNA: B1 RNA with G57A, C66U, G105U, C106A
B17: chr16:45382771:45382772:-_ENSMUSG00000022661_ENSMUST00000163230|mus_mus|mus_mus_mus_hu_True|28_68 (ssRNA)
RNA: B1 RNA with C68G, A69U, A73G, G105U, C106A
B18: chr1:225611761:225611762:-_ENSG00000143815_ENST00000272163|hu_mus|hu_hu_hu_mus_True|78_108 (ssRNA)
RNA: GGGAGUUCUACAGUCCGACGAUCCCAGGCCAUCGACCUCUGACCACUUCACCCUCAGCAAAUUUCCUACUUGGCAUUUUCUAAAAUUAGUCUGGCCGCGCUCCGGCGGGAACUCCAGCCACUCCAGGACAGUCACCAGCAGCCCAACAGAGGAUUGAGCAUCA
B19: 71781198_71781318_2220_CDS_ENSMUSG00000008305_ENSMUST00000030095|mouse|control|control (ssRNA)
RNA: GGGAGUUCUACAGUCCGACGAUCCACGCAGCUCUCGUGGAGGUGCAGCUGGUACUUGUCAGGCUUGUUCACAUGCAGAACUUCCACGUUGCUGCUUUCCAUGCCCACAGCAAGCCACUCCCCAGUUGGGCAAUAUCCCAAAGACAACAGAGGAUUGAGCAUCA
B20: chr3:57561382:57561383:-_ENSG00000168374_ENST00000303436|hu_hu|FALSE|FALSE (ssRNA)
RNA: GGGAGUUCUACAGUCCGACGAUCUAGCAGCACUGCAUCUCUCAAUUCAUCUACCAGAAGCAUUUUCUGCAGCUCAUCUGCUACUUCCUGAAUUCUUUCACGAUCGUUGCUAUCUACCACAAAAAUAAGACCCUGGGUAUUCUGCAACAGAGGAUUGAGCAUCA
B21: chr1:163295886:163295887:+_ENSG00000143228_ENST00000271452|hu_mus|motif|central (ssRNA)
RNA: GGGAGUUCUACAGUCCGACGAUCGGUUUUUGCCAUCUGCUCCUGUUAAUAAUUUAUUGCGAAUAUGAACCACAAGCUCAGCGGCAUUGUAUCUGGGGAAUGACAAAGUUUCCAUUAUGGGAGUCUCCUCCCUGAGUAUUGUUGCAACAGAGGAUUGAGCAUCA
B22: chr6:29525140:29525141:-_ENSMUSG00000012535_ENSMUST00000012679|mus_hu|FALSE|FALSE (ssRNA)
RNA: GGGAGUUCUACAGUCCGACGAUCGUUAGUUUUGUACAAAUGUUCCCCCAGUCGGUACCAAAAGUUAAAUGAAAUUUCUACUACCUCAUAUUGAGGAUGGCCUGCACAGAUAAGCAGCAGCUCCAGAGUUCGAAGGUCCCCAAGCAACAGAGGAUUGAGCAUCA

Target: T1, UNK ZnF1-3
Assay: nsRBNS (natural sequence RNA bind-n-seq); RBNS binding buffer (assumed for nsRBNS): 25 mM Tris pH 7.5, 150 mM KCl, 3 mM MgCl2, 0.01% Triton X-100, 500 ug/ml BSA, 20 U/ml SUPERase-In, 4 C; UNK is unkempt and MSI1 is Musashi-1; names of the RNAs are library labels; protein concentration not given here; high values mean tight binding

Binder	binding signal [enrichment R]
B1	12.5
B2	7.16
B3	3.41
B4	5.62
B5	10.2
B6	0.772
B7	1.66
B8	0.521
B9	0.777
B10	0.707
B11	1.03
B12	0.665
B13	1.04
B14	9.98
B15	5.11
B16	12.8
B17	6.96
B18	1.33
B19	0.78
B20	0.947
B21	1.12
B22	0.862
